target: AMP-activated protein kinase, AMPK (Homo sapiens) (UniProt P54646+O43741+P54619+Q9UGJ0+Q9Y478+Q13131+Q9UGI9); assay: AMP-dependent Kinase enzyme assay. An in vitro enzyme assay that detects ADP turnover that is directly proportional to AMPK activity. This uses naive AMPK that is activated during the assay with MK-8722; format: functional; design: scale not given: direction of the effect not stated beside the values; conditions: 30 µM

Compared with `Cc1nn(C)c(C)c1-c1ccc(=O)n(C(C)C(=O)NC2CC2)n1` (stereo not given), `CCC(C)c1csc(NC(=O)c2sc(-c3nnc[nH]3)nc2C)n1` (stereo not given) is higher in Percent Effect: 9.59% for the first, 12.2% for the second.

First: COc1ccc([C@@H]2CN(C(=O)CCCc3cn[nH]c3)C[C@H]2N(C)C)cc1
Second: COc1ccc(NC(=O)N2CCCC(CO)C2)c(C)c1 (stereo not given)
The Percent Effect of the first is higher: 2.77% for the first, -4.81% for the second.

Compared with `C=Cn1cc(CN2CCC(c3ncc(Cl)cc3S(C)(=O)=O)CC2)c(C)n1`, `Cc1nc(S(=O)(=O)N2CCCCc3ccccc32)cn1C` is lower in Percent Effect: 13.4% for the first, 0.965% for the second.

First: CC(=O)NCCNC(=O)NCc1ccc(-n2ccc(C(F)(F)F)n2)cc1
Second: CN(C)c1cc(CNC(=O)C2COc3ccccc3O2)ccn1 (stereo not given)
The Percent Effect of the first is lower: -0.713% for the first, 0.412% for the second.

First: O=c1cc(N2CCNCC2)cnn1Cc1noc(C2CCCC2)n1
Second: CC1CN(Cc2cccc(CNC3CCCC3)c2)CCO1 (stereo not given)
The Percent Effect of the first is lower: -1.96% for the first, 2.35% for the second.

Going from `O=S(=O)(NCC1(c2cccs2)CCOCC1)c1cccnc1` to `N#Cc1cc(S(N)(=O)=O)ccc1N1CCN(c2ccccc2)CC1`, the Percent Effect rises from -2.3% to 10.8%.

Going from `CC(C)N(C)S(=O)(=O)c1ccc2c(c1)CCN(C(=O)c1ccccn1)C2` to `NCc1ccnc(Oc2ccccc2)c1`, the Percent Effect rises from -446% to -5.26%.

First: Nc1nc(CCCNC(=O)c2ccccc2C2CCNC2)cs1 (stereo not given)
Second: Cc1ccccc1C(=O)NC[C@@H]1CCN(C(=O)CN2CCCC2)C[C@H]1O
The Percent Effect of the first is lower: -5.1% for the first, -0.0834% for the second.

First: Cn1cc(N2CCN(c3ccc(C#N)cc3F)CC2=O)cn1
Second: CCc1cc(=O)[nH]c(-c2ccc(NC(C)CN3CCOCC3)nc2)n1 (stereo not given)
The Percent Effect of the first is higher: 0.0438% for the first, -2.92% for the second.

Compared with `Cc1ncc2c(n1)CN(Cc1nc(-c3ccco3)oc1C)CC2`, `O=C(Cn1nc2ccccc2n1)N1CCCC(O)(CO)C1` (stereo not given) is higher in Percent Effect: -38.3% for the first, -6.31% for the second.

From ChEMBL document CHEMBL3988442, “University of Dundee, Small-Polar-MMV Screening Library” (2021)
